We go through 13 compounds from ChEMBL document CHEMBL2218924, “A broad activity screen in support of a chemogenomic map for kinase signalling research and drug discovery” (Biochem J, 2013).

Assay [1] deals with Focal adhesion kinase 1 (Homo sapiens) (UniProt Q05397). To be noted: at 10 µM.
Assay [2] addresses Fibroblast growth factor receptor 1 (Homo sapiens) (UniProt P11362). As to conditions: at 1 µM.
Assay [3] shares this target. As to conditions: at 10 µM.
The target in assay [4] is Fibroblast growth factor receptor 2 (Homo sapiens) (UniProt P21802). To be noted: at 1 µM.
Assay [5] shares this target. To be noted: at 10 µM.
Assay [6] concerns the target Fibroblast growth factor receptor 3 (Homo sapiens) (UniProt P22607). As to conditions: at 1 µM.
For assay [7] the target is unchanged. As to conditions: at 10 µM.
In assay [8] the target is Fibroblast growth factor receptor 4 (Homo sapiens) (UniProt P22455). To be noted: at 1 µM.
Sequence of Fibroblast growth factor receptor 4 (Homo sapiens) (P22455 22-802 limits assumed): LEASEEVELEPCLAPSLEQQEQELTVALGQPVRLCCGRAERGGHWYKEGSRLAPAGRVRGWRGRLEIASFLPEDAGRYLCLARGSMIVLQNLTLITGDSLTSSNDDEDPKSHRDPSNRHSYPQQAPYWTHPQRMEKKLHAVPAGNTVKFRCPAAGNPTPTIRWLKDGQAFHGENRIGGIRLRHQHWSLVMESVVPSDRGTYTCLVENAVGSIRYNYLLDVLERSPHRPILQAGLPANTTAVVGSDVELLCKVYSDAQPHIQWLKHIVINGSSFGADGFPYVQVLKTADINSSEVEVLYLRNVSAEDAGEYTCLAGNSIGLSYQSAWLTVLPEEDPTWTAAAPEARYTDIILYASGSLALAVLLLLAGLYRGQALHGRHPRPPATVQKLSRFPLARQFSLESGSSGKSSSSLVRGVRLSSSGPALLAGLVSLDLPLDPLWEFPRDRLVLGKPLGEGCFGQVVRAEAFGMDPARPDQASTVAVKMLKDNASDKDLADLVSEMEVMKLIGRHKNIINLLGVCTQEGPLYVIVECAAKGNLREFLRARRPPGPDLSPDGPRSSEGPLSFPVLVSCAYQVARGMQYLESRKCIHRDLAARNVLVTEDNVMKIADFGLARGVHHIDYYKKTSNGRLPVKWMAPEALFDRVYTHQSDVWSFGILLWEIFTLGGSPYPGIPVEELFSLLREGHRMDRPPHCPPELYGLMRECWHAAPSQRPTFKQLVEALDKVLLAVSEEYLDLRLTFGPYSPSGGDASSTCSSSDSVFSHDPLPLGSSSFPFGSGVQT
For assay [9] the target is unchanged. As to conditions: at 10 µM.
The target of assay [10] is Tyrosine-protein kinase Fer (Homo sapiens) (UniProt P16591). To be noted: at 1 µM.
Sequence of Tyrosine-protein kinase Fer (Homo sapiens) (P16591 whole entry, looked up): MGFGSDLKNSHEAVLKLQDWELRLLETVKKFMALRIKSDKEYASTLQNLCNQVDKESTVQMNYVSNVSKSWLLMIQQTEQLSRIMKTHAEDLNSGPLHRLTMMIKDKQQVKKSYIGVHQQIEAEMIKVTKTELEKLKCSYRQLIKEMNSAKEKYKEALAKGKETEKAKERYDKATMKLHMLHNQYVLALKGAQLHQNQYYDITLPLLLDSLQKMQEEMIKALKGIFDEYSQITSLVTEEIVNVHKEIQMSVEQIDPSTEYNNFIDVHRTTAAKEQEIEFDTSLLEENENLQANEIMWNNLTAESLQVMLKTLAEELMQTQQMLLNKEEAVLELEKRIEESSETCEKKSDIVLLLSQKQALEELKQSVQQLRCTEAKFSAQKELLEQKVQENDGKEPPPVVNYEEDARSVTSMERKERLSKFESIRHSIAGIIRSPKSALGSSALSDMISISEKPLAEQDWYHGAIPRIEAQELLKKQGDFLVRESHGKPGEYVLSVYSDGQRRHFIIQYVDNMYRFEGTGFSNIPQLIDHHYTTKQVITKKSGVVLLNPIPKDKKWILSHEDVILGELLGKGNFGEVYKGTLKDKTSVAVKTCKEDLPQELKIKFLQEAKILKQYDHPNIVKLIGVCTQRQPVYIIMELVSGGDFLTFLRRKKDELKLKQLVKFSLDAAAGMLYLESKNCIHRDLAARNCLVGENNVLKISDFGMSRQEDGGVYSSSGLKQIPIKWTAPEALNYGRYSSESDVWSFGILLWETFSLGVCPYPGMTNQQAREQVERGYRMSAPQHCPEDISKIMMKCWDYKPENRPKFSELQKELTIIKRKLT
The target is the same in assay [11]. As to conditions: at 10 µM.
The target of assay [12] is Tyrosine-protein kinase Fes/Fps (Homo sapiens) (UniProt P07332). As to conditions: at 1 µM.
Sequence of Tyrosine-protein kinase Fes/Fps (Homo sapiens) (P07332 whole entry): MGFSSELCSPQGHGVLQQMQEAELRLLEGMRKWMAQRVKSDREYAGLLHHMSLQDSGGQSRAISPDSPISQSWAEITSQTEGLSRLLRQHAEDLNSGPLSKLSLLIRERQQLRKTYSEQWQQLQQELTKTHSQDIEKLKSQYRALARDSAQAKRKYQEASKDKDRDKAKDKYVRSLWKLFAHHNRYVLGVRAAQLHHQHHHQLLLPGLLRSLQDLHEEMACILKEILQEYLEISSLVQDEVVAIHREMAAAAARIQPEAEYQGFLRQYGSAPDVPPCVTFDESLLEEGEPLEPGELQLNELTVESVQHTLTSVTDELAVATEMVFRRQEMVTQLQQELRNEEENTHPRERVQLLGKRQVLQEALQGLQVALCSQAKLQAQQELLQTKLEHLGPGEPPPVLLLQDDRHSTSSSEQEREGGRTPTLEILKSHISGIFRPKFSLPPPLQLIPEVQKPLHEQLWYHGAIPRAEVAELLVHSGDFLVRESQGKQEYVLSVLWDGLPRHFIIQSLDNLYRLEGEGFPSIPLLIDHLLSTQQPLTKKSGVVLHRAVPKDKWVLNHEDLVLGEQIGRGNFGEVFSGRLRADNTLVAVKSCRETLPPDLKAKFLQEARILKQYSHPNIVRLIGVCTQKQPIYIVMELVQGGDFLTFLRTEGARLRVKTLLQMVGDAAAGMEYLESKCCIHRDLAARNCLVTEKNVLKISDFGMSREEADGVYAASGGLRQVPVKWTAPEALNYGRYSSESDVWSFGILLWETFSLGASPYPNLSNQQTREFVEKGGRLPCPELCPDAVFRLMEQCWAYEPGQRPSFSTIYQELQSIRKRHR
The target is the same in assay [13]. As to conditions: at 10 µM.
In assay [14] the target is Tyrosine-protein kinase Fgr (Homo sapiens) (UniProt P09769). As to conditions: at 1 µM.
For assay [15] the target is unchanged. As to conditions: at 10 µM.
Assay [16] deals with Vascular endothelial growth factor receptor 1 (Homo sapiens) (UniProt P17948). As to conditions: at 1 µM.
Assay [17] has the same target. As to conditions: at 10 µM.
Assay [18] has as its target Receptor-type tyrosine-protein kinase FLT3 (Homo sapiens) (UniProt P36888). As to conditions: at 1 µM.
The target is the same in assay [19]. To be noted: at 10 µM.
Assay [20] deals with Vascular endothelial growth factor receptor 3 (Homo sapiens) (UniProt P35916). To be noted: at 1 µM.

SMILES strings stand for the structures.

Sequence of Fibroblast growth factor receptor 1 (Homo sapiens) (P11362 22-822 limits assumed): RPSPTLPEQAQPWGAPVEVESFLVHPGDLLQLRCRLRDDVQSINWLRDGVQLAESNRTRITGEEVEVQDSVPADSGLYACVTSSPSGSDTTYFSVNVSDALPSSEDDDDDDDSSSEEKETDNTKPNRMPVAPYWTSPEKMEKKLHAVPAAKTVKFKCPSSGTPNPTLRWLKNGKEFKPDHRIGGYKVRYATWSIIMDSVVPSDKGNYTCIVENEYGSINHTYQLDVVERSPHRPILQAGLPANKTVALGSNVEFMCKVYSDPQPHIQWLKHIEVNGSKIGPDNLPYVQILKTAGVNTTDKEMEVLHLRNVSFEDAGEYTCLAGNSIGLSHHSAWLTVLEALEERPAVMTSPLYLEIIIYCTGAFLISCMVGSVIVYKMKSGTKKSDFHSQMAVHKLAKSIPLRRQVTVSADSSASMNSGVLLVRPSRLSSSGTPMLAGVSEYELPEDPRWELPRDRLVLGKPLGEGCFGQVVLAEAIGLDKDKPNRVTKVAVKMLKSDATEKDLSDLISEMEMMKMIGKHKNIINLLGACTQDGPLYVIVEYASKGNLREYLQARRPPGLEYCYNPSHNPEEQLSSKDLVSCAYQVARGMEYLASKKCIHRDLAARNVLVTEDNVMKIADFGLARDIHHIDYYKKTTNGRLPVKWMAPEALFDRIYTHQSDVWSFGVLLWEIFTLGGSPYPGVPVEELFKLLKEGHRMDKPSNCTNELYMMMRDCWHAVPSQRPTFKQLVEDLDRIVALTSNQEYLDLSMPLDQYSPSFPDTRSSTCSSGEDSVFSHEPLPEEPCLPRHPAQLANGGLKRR
Sequence of Receptor-type tyrosine-protein kinase FLT3 (Homo sapiens) (P36888 whole entry): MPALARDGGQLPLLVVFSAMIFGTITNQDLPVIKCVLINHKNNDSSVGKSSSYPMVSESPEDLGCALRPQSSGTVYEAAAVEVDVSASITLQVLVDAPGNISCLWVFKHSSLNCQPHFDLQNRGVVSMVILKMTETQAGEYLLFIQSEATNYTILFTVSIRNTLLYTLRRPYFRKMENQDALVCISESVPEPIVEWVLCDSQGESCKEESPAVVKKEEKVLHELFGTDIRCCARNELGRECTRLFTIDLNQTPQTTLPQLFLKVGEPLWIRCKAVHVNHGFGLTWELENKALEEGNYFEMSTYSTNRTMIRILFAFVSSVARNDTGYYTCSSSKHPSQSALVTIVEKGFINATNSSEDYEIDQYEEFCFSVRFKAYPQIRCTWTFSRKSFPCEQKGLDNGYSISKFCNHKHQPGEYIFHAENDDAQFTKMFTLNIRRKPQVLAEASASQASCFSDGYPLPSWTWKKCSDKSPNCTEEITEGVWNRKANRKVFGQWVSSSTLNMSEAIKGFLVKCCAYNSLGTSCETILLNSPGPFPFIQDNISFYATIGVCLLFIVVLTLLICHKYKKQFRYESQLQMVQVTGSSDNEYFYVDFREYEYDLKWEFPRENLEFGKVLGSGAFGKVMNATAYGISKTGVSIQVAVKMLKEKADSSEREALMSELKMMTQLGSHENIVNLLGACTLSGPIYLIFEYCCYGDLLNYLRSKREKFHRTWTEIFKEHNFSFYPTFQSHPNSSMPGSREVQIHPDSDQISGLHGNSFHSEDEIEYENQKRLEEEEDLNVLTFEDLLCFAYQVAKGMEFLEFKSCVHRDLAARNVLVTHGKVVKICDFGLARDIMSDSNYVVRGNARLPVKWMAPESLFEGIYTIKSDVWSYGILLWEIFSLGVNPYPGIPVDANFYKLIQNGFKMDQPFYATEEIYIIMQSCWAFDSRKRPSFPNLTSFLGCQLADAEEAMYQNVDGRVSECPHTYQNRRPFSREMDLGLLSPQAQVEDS
Sequence of Fibroblast growth factor receptor 3 (Homo sapiens) (P22607 23-806 limits assumed): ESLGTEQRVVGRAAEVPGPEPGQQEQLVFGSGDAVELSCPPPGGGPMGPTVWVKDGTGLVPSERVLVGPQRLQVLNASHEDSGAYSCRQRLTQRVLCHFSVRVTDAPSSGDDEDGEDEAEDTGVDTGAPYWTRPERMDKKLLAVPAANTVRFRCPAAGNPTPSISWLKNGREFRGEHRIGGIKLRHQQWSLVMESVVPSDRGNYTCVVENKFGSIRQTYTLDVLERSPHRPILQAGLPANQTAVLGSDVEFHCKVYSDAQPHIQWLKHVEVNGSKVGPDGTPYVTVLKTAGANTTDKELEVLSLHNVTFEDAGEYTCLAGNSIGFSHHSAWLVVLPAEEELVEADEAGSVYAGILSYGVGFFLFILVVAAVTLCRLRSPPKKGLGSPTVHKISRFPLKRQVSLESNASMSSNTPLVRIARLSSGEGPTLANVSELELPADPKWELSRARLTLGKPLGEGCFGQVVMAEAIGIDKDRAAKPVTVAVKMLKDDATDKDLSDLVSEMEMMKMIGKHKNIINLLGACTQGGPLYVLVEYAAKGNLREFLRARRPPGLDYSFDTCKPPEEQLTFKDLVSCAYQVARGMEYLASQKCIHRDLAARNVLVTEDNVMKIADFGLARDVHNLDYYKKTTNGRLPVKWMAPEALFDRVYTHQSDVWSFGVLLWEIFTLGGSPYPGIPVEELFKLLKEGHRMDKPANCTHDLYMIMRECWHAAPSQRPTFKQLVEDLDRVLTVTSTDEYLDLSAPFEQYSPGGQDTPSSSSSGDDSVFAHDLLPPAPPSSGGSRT

Broadly, the residual activity is the signal under treatment as a percentage of the control signal. `O=C(O)c1ccc2c3c1cccc3c(=O)n1c3ccccc3nc21`: the residual activity was found to be 100% in assay [1]; 94% in assay [2]; 75% in [3]; 110% in assay [4]; 78% in assay [5]; 98% in assay [6]. In addition, the residual activity in [7] was 92%; in [8], 112%; in assay [9], 96%; in [10], 81%; in assay [11], 5%; in assay [12], 98%. The residual activity came out at 71% in [13]; 97% in [14]; 87% in assay [15]; 92% in assay [16]; 81% in assay [17]; 50% in assay [18]. Further, the residual activity was determined as 22% in assay [19] and 74% in [20].

For `Oc1ccc(Nc2nc(-c3ccc(Cl)cc3)cs2)cc1`, the residual activity in assay [1] is 94%; in assay [2], 128%; in assay [3], 86%; in assay [4], 119%; in assay [5], 93%; in assay [6] it was 132%. Besides, the residual activity in assay [7] was 137%; in assay [8] it was 125%; in assay [9], 118%; in assay [10] it was 94%; in assay [11] it was 100%; in assay [12], 106%. The residual activity in assay [13] turned out to be 95%; in [14], 96%; in [15], 93%; in assay [16], 99%; in assay [17] it was 77%; in assay [18], 70%. For the same compound, the residual activity in [19] turned out to be 56%; in assay [20] it was 45%.

Turning to `Oc1ccc(-c2nc(-c3ccc(F)cc3)c(-c3ccncc3)[nH]2)cc1`, the residual activity in [1] worked out at 113%; in assay [2], 112%; in [3] it was 41%; in [4] it was 115%; in [5], 87%; in [6], 121%. Also, the residual activity was determined as 88% in [7]; 114% in assay [8]; 96% in assay [9]; 102% in [10]; 93% in assay [11]; 107% in assay [12]. The residual activity turned out to be 99% in assay [13]; 93% in assay [14]; 40% in assay [15]; 83% in assay [16]; 26% in assay [17]; 87% in assay [18]. Besides, the figures for the residual activity in assay [19] and in assay [20] were 85% and 90%, respectively.

For the compound `Nc1nc(Nc2ccc(S(N)(=O)=O)cc2)nn1C(=S)Nc1c(F)cccc1F`, the residual activity in assay [1] was -1%; in assay [2], 1%; in assay [3], -1%; in assay [4], 1%; in [5], -1%; in assay [6] it was 3%. For the same compound, the residual activity in assay [7] is 0%; in [8], 71%; in [9], 23%; in assay [10], 23%; in [11] it was 1%; in assay [12] it was 2%. The residual activity was 1% in assay [13]; 9% in [14]; 1% in assay [15]; 0% in assay [16]; -1% in [17]; 2% in [18]. In addition, the figures for the residual activity in assay [19] and in assay [20] were 1% and 0%, respectively.

Take `O=C1NC(=O)/C(=C\c2ccc3nccnc3c2)S1`: the residual activity is 83% in assay [1]; 113% in assay [2]; 91% in [3]; 98% in assay [4]; 101% in assay [5]; 96% in [6]. The residual activity in assay [7] worked out at 104%; in assay [8], 119%; in assay [9], 88%; in assay [10], 110%; in assay [11], 94%; in assay [12] it was 108%. The residual activity is 85% in [13]; 107% in assay [14]; 89% in assay [15]; 88% in assay [16]; 78% in [17]; 94% in [18]. Moreover, the residual activity in [19] came out at 76%; in [20], 98%.

With `COc1cc2ncnc(Nc3ccc(O)c(Br)c3)c2cc1OC`, the residual activity came to 64% in assay [1]; 58% in assay [2]; 24% in assay [3]; 94% in assay [4]; 67% in assay [5]; 109% in assay [6]. Further, the residual activity in assay [7] worked out at 67%; in assay [8] it was 126%; in assay [9] it was 101%; in assay [10] it was 105%; in assay [11] it was 84%; in [12] it was 95%. Further, the residual activity was determined as 65% in assay [13]; 39% in [14]; 6% in [15]; 29% in assay [16]; 4% in [17]; 49% in [18]. The residual activity in assay [19] was determined as 2%; in assay [20], 14%.

For `O=C1NC(=O)c2c1c1c3ccccc3[nH]c1c1[nH]c3cc(Br)ccc3c21`, the residual activity in assay [1] came to 95%; in assay [2], 90%; in assay [3], 57%; in assay [4], 99%; in assay [5], 82%; in [6], 104%. Further, the residual activity in assay [7] was found to be 88%; in assay [8], 94%; in [9], 90%; in assay [10] it was 103%; in [11] it was 86%; in assay [12], 100%. Further, the residual activity in assay [13] amounted to 96%; in assay [14], 100%; in assay [15], 91%; in assay [16], 30%; in assay [17], 17%; in [18] it was 41%. Also, the residual activity in assay [19] is 27%; in assay [20] it was 4%.

On to `COc1ccc(CNc2nc(N(CCO)CCO)nc3c2ncn3C(C)C)cc1`, for which the residual activity turned out to be 64% in assay [1]; 89% in [2]; 67% in assay [3]; 101% in assay [4]; 80% in assay [5]; 103% in [6]. Besides, the residual activity was determined as 109% in assay [7]; 116% in assay [8]; 104% in [9]; 91% in assay [10]; 86% in [11]; 62% in assay [12]. In addition, the residual activity in assay [13] was 23%; in [14] it was 77%; in [15], 85%; in [16] it was 88%; in assay [17] it was 55%; in assay [18], 85%. In addition, the residual activity in assay [19] came to 74%; in assay [20] it was 62%.

`COc1cccc(-c2cc(=O)c3ccccc3o2)c1N`: the residual activity in assay [1] amounted to 116%; in [2], 143%; in [3], 105%; in [4], 102%; in assay [5], 92%; in assay [6], 100%. The residual activity in assay [7] stood at 99%; in [8], 128%; in [9], 98%; in [10], 107%; in assay [11] it was 101%; in assay [12] it was 94%. Further, the residual activity in assay [13] came to 107%; in [14], 97%; in [15] it was 100%; in assay [16], 101%; in assay [17], 92%; in assay [18], 87%. Further, the values for the residual activity in [19] and in [20] were 85% and 95%, respectively.

With `COc1cc2ncnc(N3CCN(C(=O)Nc4ccc(Oc5ccccc5)cc4)CC3)c2cc1OC`, the residual activity in [1] is 76%; in assay [2], 90%; in [3], 89%; in assay [4] it was 105%; in assay [5], 102%; in assay [6] it was 115%. Also, the residual activity in [7] was found to be 99%; in assay [8], 120%; in [9] it was 105%; in assay [10], 104%; in assay [11] it was 88%; in assay [12], 98%. Also, the residual activity was 86% in assay [13]; 96% in assay [14]; 97% in assay [15]; 56% in [16]; 21% in assay [17]; 37% in assay [18]. The residual activity in assay [19] was determined as 18%; in assay [20] it was 31%.

`Ic1cccc(CSc2nnc(-c3ccncc3)o2)c1`: the residual activity in assay [1] was found to be 90%; in assay [2], 98%; in [3] it was 71%; in assay [4], 99%; in [5], 82%; in [6] it was 106%. The residual activity was 93% in assay [7]; 112% in [8]; 98% in assay [9]; 93% in [10]; 100% in assay [11]; 88% in assay [12]. The residual activity in assay [13] was determined as 92%; in [14], 80%; in [15], 81%; in [16], 26%; in assay [17], 19%; in assay [18], 30%. Further, the residual activity in [19] was found to be 19%; in [20] it was 22%.

Take `CCC(=O)Nc1ccc2ncnc(Nc3cccc(Br)c3)c2c1`: the residual activity amounted to 95% in [1]; 108% in [2]; 84% in [3]; 105% in assay [4]; 99% in [5]; 118% in [6]. Moreover, the residual activity came out at 123% in [7]; 120% in assay [8]; 100% in assay [9]; 106% in [10]; 91% in assay [11]; 115% in [12]. The residual activity worked out at 78% in assay [13]; 102% in assay [14]; 76% in [15]; 86% in assay [16]; 83% in assay [17]; 120% in [18]. Further, the values for the residual activity in assay [19] and in assay [20] were 107% and 85%, respectively.

As for `O=C1c2ccccc2-[n+]2ccc3c([nH]c4ccccc43)c21`, the residual activity in [1] amounted to 90%; in [2] it was 100%; in assay [3], 78%; in assay [4], 107%; in assay [5], 84%; in [6], 96%. In addition, the residual activity in assay [7] came to 114%; in assay [8], 109%; in [9], 97%; in assay [10], 92%; in assay [11], 90%; in [12], 89%. Besides, the residual activity turned out to be 88% in assay [13]; 92% in assay [14]; 85% in assay [15]; 79% in assay [16]; 67% in assay [17]; 87% in [18]. Besides, the residual activity in assay [19] worked out at 52%; in assay [20], 76%.
